Among all 310,000 compounds or so, about 3,300 (1.1%) were called active.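 The calls were made as follows: active = B-score under library mean minus 3 SD, initial fluorescence not abnormally high, positive integrated signal ratio; inactive = the rest.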 The full list was thinned out, with actives kept by preference.
These compounds were tested against Short transient receptor potential channel 6 (Mus musculus) (UniProt Q61143) (assay: mouse TRPC6 channel inhibitors, primary screen, cell-based, HEK293, membrane potential dye (AID 2553;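 as to B-score: B-score derived from integrated fluorescence ratio over the kinetic read; more negative B-score means stronger inhibition of depolarization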)). Conditions: ACh-evoked depolarization, at 10 µM; hits give low values.
Chain of Short transient receptor potential channel 6 (Mus musculus) (Q61143 whole entry, looked up): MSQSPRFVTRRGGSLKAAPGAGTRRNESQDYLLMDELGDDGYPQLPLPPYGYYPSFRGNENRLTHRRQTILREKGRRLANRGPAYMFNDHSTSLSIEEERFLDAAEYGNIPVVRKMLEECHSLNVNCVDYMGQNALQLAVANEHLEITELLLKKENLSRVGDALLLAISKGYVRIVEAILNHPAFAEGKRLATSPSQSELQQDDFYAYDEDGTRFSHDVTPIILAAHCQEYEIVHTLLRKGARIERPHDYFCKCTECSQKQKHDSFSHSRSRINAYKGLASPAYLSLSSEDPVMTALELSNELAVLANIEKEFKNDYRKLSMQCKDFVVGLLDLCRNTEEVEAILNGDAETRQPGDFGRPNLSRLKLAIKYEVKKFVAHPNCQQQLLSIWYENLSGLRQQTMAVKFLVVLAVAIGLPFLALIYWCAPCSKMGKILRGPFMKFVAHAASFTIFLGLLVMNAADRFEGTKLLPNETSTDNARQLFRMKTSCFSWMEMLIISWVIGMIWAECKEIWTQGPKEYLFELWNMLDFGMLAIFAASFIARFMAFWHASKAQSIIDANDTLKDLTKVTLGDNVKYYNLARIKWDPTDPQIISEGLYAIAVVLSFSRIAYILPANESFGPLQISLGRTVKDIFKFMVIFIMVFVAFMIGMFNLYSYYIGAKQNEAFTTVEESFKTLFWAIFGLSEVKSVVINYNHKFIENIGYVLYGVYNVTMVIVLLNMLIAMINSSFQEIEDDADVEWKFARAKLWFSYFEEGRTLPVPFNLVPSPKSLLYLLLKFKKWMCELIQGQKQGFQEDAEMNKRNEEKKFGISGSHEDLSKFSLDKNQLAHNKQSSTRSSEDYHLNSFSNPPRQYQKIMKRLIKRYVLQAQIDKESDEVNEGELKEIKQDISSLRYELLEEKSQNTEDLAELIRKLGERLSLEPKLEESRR

SMILES	B-score
C[N+]12CN3CN(CN(C3)C1)C2	inactive
CCOP(=O)(OCC)C(NC(=O)c1ccc(C)cc1)C(Cl)(Cl)Cl (stereo not given)	inactive
Cc1cccc(OP(=O)(Oc2cccc(C)c2)OC(c2ccccc2)C(F)(F)F)c1 (stereo not given)	inactive
Cc1nc2ccc(N3CCN(C)CC3)cc2nc1C	inactive
c1ccc(C2NCc3ccccc3-n3cccc32)cc1 (stereo not given)	inactive
Cc1nn(Cc2ccccc2Cl)c(Cl)c1C(=O)OC(C(=O)NC(N)=O)C(C)C (stereo not given)	inactive
CC1=C(C(=O)Nc2ccccc2)S(=O)(=O)CCO1	inactive
NCCc1c[nH]c2ccc(O)cc12	inactive
CN1CCN(c2cc(N3CCNCC3)ccc2[N+](=O)[O-])CC1	-9.48 (active)
CC1=CC(=Cc2sc3ccccc3[n+]2C)C=C(C)O1	-5.72 (active)
CC1=C2C(=O)C3C(CC=C4CC(OC5OC(O)C(O)C(O)C5CO)CCC43C)C2CCC12OC1CC(C)CNC1C2C (stereo not given)	inactive
N=c1ccccn1Cc1ccccc1	inactive
CC(Cc1ccccc1)NC=O (stereo not given)	inactive
COc1c(O)ccc2c1-c1c3c(cc4c1C(C2)N(C)CC4)OCO3 (stereo not given)	inactive
c1ccc(CC2CCCCN2)cc1 (stereo not given)	inactive
Cc1nc2ccccn2c1P(=S)(N1CCCCC1)N1CCCCC1	inactive
N[C@@H](Cc1c[nH]c2ccccc12)c1nnc(SCc2c(F)cccc2Cl)o1	inactive
COCc1cc(OC(=O)N(C)C)nc(-c2ccc(C)c(Cl)c2)n1	inactive
O=c1[nH]c(O)c(C=Nc2cc(F)cc(F)c2)c(=O)[nH]1	inactive
COc1ccccc1NC(=O)N1C[C@@H]2C[C@@H](C1)c1cccc(=O)n1C2	inactive
CN1CCN(Cc2ccc(OC(F)(F)F)cc2)CC1	inactive
COc1cccc(-c2nc3ccc(N4CCN(C)CC4)cc3[nH]2)c1	-9.09 (active)
COc1ccc(Br)cc1CNCCc1cccc(Cl)c1	inactive
CCCCCCN=C(CC)c1c(O)n(CCCC)c(=O)[nH]c1=O	inactive
CCOc1cccc(=NC2CCCCC2)c2c(C)[nH]c(C)c12	-8.34 (active)
CCN1CCN(c2ccc([N+](=O)[O-])cc2C#N)CC1	inactive
CCCCCCCCCCCCn1ccc(=N)cc1	-8.97 (active)
CCOP(=S)(OCC)C(O)CCCCCn1c(=O)c(F)cn(C2CCCO2)c1=O (stereo not given)	inactive
CC1(C)Cc2c(C#N)c(N3CCNCC3)nc(-c3ccco3)c2CS1	-5.98 (active)
CC(C)(C)[C@]1(O)C[C@@H]2OC(=O)C[C@@]23C(=O)O[C@@H]2OC(=O)[C@H](O)[C@]213	inactive

Reference: PubChem BioAssay AID2553 (Johns Hopkins Ion Channel Center, 2010)
